The target of assay [1] is Beta-2 adrenergic receptor (Homo sapiens) (UniProt P07550). Nature of the assay: NVS_GPCR_hAdrb2: NovaScreen (NVS) G Protein-Coupled Receptor Assay for human Adrenergic, Beta 2 Receptor (Adrb2) (AID 2283261). In short, it runs like this:
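Filter-based radioligand binding using receptor prepared from CHO cells, 1 h incubation, scintillation counting. Primary screen in duplicate at 25 uM, actives retested in concentration series; loss of binding relative to DMSO.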

The target in assay [2] is human Adrenergic, Beta 3 Receptor (Adrb3), ADRB3 (gene 155) (UniProt P13945). The assay is described as follows: NVS_GPCR_hAdrb3: NovaScreen (NVS) G Protein-Coupled Receptor Assay for human Adrenergic, Beta 3 Receptor (Adrb3) (AID 2283262). In short, it runs like this: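 Membranes from SK-N-MC cells pretreated with isoproterenol and 8-bromo-cAMP were used in a radioligand competitive displacement binding assay. Binding was read by filter-based scintillation counting 1 hour after dosing. Primary screening was in duplicate at 25 uM, with concentration series in follow-up.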
Sequence of human Adrenergic, Beta 3 Receptor (Adrb3), ADRB3 (gene 155) (P13945 whole entry, looked up): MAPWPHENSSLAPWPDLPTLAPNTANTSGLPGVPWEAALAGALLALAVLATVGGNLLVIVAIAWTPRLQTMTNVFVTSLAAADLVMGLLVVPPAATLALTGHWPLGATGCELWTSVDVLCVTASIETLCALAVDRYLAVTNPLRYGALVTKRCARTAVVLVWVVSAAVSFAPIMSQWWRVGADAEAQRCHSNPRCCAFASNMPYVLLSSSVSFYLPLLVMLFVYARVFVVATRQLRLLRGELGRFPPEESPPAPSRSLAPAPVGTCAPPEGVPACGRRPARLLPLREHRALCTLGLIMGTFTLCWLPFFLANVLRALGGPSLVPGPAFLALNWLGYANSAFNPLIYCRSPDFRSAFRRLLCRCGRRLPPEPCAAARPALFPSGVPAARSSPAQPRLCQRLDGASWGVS

Assay [3] concerns the target human Dopamine Receptor D4.4 (DRD4.4), DRD4 (gene 1815) (UniProt P21917). Nature of the assay: NVS_GPCR_hDRD4.4: NovaScreen (NVS) G Protein-Coupled Receptor Assay for human Dopamine Receptor D4.4 (DRD4.4) (AID 2283264). In outline: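 Radioligand displacement on human DRD4.4 from CHO-derived membranes, 1 hour incubation, bound counts read by filtration and scintillation. Primary screen in duplicate at 25 uM; actives followed up in concentration series.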

The target in assay [4] is human Dopamine Receptor D2 (DRD2), DRD2 (gene 1813) (UniProt P14416). Nature of the assay: NVS_GPCR_hDRD2s: NovaScreen (NVS) G Protein-Coupled Receptor Assay for human Dopamine Receptor D2 (DRD2) (AID 2283266). In outline:
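Radioligand displacement used human DRD2 membranes extracted from CHO cells and was read by filter-based scintillation counting after 1.5 hours. Primary screening was in duplicate at 25 uM. Loss of signal versus DMSO was fitted, with concentration series in follow-up.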

The target in assay [5] is human Histamine 1 Receptor (H1), HRH1 (gene 3269) (UniProt P35367). Nature of the assay: NVS_GPCR_hH1: NovaScreen (NVS) G Protein-Coupled Receptor Assay for human Histamine 1 Receptor (H1) (AID 2283268). In short, it runs like this:
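Cell-free radioligand displacement at human H1 receptor, 1 h, filter scintillation counting; primary screen 25 uM in duplicate, hits in concentration series; loss of binding fitted vs DMSO.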

Assay [6] has as its target D(1A) dopamine receptor (Homo sapiens) (UniProt P21728). The assay is described as follows: NVS_GPCR_hDRD1: NovaScreen (NVS) G Protein-Coupled Receptor Assay for human Dopamine Receptor D1 (DRD1) (AID 2283269). In outline: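 Radioligand displacement binding on membranes/protein extracted from HEK293 expressing human D1, cell-free; read 1 h after dosing by filter-based scintillation counting. Primary screen in duplicate at 25 uM, actives followed up in concentration series; signal loss versus DMSO baseline.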

In assay [7] the target is Muscarinic acetylcholine receptor M1 (Homo sapiens) (UniProt P11229). Nature of the assay: NVS_GPCR_hM1: NovaScreen (NVS) G Protein-Coupled Receptor Assay for human Muscarinic, M1 Receptor (AID 2283270). In outline:
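Cell-free radioligand displacement using membrane protein extracted from CHO cells, read by filter-based scintillation counting 1 h after dosing. Loss of bound signal fitted versus DMSO; primary screen single concentration 25 uM in duplicate, actives followed by concentration series.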

For assay [8], the target named is human Endothelin Receptor Type A (ETA), EDNRA (gene 1909) (UniProt P25101). The assay is described as follows: NVS_GPCR_hETA: NovaScreen (NVS) G Protein-Coupled Receptor Assay for human Endothelin Receptor Type A (ETA) (AID 2283265). In short, it runs like this: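 Cell-free radioligand displacement using SH-SY5Y-derived protein, 3 h incubation, filter-based scintillation counting. Primary screen in duplicate at 25 uM; actives then run in concentration-response up to 50 uM; loss of binding fitted versus DMSO.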
Sequence of human Endothelin Receptor Type A (ETA), EDNRA (gene 1909) (P25101 whole entry, looked up): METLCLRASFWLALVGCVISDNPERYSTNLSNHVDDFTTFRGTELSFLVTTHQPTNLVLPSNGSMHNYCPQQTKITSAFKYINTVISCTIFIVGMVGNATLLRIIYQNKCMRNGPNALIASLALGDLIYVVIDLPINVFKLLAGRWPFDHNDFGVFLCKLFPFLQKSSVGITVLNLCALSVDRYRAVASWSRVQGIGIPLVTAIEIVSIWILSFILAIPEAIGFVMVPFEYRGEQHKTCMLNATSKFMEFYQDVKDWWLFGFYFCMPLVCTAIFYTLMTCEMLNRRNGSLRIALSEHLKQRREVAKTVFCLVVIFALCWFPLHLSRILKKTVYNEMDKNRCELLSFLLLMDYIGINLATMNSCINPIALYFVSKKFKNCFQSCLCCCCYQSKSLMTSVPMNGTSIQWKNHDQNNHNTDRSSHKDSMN

The target in assay [9] is human Endothelin Receptor Type B (ETB), EDNRB (gene 1910) (UniProt P24530). Nature of the assay: NVS_GPCR_hETB: NovaScreen (NVS) G Protein-Coupled Receptor Assay for human Endothelin Receptor Type B (ETB) (AID 2283267). In short, it runs like this: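 Human astrocytoma cell membranes; radioligand competitive binding read by filter scintillation counting 4 hours after dosing. Single-concentration duplicate screen at 25 uM, then singleton concentration-response up to 50 uM; loss of signal versus DMSO.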
Sequence of human Endothelin Receptor Type B (ETB), EDNRB (gene 1910) (P24530 whole entry, looked up): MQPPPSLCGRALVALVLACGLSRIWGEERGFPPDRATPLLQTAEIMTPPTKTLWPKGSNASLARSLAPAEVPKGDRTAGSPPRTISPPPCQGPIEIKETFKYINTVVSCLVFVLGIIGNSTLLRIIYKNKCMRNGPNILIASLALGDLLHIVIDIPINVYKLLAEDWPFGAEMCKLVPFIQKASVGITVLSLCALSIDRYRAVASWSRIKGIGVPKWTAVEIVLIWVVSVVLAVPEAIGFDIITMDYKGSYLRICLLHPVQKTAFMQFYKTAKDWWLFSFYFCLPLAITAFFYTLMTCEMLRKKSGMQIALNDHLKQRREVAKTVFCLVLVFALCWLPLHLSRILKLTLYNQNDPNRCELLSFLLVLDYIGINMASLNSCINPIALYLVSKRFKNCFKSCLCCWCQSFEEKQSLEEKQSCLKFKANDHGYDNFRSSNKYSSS

The structures appear in SMILES notation. Records with an inconclusive call do not appear. Activity calls are given as the source filed them. Rule for the calls: active = hit-call score of the fitted dose curve at least 0.9, where 1 is the maximum; inconclusive = response in the unintended direction; inactive = score below 0.9.

Sequence of human Dopamine Receptor D2 (DRD2), DRD2 (gene 1813) (P14416 whole entry, looked up): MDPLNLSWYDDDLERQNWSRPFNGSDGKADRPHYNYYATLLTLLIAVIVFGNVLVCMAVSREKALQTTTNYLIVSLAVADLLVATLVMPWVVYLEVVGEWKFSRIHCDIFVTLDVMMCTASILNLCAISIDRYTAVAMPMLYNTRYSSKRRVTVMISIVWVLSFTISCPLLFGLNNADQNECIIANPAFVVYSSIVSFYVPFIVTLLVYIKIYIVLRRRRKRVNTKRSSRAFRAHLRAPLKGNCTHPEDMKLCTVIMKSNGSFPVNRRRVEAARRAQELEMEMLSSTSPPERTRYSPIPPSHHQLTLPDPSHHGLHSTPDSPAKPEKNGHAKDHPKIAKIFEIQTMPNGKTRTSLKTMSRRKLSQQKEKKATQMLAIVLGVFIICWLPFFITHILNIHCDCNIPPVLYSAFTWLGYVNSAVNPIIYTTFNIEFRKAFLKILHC
Sequence of Beta-2 adrenergic receptor (Homo sapiens) (P07550 whole entry, looked up): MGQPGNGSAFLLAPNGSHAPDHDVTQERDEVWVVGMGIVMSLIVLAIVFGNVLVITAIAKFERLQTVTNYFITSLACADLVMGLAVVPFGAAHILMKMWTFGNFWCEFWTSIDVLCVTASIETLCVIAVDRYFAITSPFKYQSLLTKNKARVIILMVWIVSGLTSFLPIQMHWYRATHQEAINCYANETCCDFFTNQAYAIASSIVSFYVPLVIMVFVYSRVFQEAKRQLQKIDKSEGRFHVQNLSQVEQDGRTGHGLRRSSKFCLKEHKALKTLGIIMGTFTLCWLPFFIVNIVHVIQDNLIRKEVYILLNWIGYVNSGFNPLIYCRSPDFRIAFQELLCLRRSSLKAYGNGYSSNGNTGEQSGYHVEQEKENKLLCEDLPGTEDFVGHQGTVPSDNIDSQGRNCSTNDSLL
Sequence of human Histamine 1 Receptor (H1), HRH1 (gene 3269) (P35367 whole entry, looked up): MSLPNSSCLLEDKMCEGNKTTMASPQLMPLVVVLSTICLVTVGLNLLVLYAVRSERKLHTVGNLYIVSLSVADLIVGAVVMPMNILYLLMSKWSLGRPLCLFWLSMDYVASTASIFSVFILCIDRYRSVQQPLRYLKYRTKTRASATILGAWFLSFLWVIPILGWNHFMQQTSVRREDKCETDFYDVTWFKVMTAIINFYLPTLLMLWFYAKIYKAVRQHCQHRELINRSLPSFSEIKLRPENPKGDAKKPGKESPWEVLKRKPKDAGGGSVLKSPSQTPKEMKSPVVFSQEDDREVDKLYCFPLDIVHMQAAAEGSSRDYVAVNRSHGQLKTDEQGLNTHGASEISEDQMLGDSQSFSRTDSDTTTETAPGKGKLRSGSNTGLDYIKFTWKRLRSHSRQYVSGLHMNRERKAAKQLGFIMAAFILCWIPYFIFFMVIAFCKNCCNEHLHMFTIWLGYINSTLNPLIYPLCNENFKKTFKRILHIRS
Sequence of D(1A) dopamine receptor (Homo sapiens) (P21728 whole entry, looked up): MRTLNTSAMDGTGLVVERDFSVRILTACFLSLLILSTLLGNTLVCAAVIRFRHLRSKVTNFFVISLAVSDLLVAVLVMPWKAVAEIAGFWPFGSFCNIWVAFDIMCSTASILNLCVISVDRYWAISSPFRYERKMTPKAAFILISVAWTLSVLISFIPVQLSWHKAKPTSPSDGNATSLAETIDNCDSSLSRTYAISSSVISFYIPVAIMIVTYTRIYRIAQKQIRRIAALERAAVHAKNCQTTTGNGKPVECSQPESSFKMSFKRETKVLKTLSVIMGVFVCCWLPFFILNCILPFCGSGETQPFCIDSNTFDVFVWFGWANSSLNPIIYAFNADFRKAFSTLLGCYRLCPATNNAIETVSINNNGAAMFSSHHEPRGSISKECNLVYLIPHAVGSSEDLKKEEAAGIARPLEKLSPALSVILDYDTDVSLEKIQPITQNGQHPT
Sequence of Muscarinic acetylcholine receptor M1 (Homo sapiens) (P11229 whole entry, looked up): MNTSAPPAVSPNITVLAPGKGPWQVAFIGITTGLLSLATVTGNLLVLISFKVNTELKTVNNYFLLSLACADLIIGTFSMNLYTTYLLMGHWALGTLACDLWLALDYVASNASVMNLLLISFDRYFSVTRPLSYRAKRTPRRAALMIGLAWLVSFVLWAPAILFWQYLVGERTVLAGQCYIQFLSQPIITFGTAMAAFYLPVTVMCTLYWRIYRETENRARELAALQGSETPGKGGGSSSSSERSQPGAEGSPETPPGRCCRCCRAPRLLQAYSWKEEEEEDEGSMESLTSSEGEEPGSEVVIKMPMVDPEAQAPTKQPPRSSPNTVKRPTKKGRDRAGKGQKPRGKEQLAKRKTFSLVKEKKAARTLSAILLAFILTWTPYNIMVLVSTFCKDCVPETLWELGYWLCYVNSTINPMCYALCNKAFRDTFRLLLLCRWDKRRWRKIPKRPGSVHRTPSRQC
Sequence of human Dopamine Receptor D4.4 (DRD4.4), DRD4 (gene 1815) (P21917 whole entry, looked up): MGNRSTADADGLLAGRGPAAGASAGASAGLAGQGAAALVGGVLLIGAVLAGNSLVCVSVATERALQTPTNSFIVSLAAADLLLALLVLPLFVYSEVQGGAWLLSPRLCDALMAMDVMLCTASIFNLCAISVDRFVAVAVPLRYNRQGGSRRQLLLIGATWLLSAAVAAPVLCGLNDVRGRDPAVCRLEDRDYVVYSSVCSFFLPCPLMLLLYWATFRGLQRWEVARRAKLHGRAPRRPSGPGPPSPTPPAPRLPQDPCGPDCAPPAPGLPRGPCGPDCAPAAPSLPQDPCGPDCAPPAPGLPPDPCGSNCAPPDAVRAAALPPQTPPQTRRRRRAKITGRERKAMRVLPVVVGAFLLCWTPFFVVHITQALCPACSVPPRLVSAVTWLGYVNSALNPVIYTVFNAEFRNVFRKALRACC

For orientation: AC50 means the concentration giving half of the maximal activity seen. In the case of `CCOC(=O)c1ccc(C2CCC(NC[C@H](O)COc3ccc(O)c(NS(C)(=O)=O)c3)CC2)cc1` (some centres undefined), the AC50 in [1] is 0.24 µM (active); in assay [2], 7.77 µM (active); in [3], 11.3 µM (active); in [4], 0.0174 µM (active); in [5] it was 18.6 µM (active); in assay [6], 21.9 µM (active). Moreover, the AC50 in assay [7] is 12.7 µM (active).
Turning to `COc1cccc(-c2ccc(/C=C\CN3CCCCCC3)cc2Cl)c1`, the AC50 in assay [1] was 26.4 µM (active); in assay [3] it was 10.2 µM (active); in assay [4] it was 8.5 µM (active); in assay [5] it was 11.1 µM (active); in assay [6], 12.6 µM (active); in assay [7] it was 5.57 µM (active). The outcome in [2] was inactive.
For the compound `Nc1ccc(Nc2ccccc2)cc1`, the AC50 is 6.53 µM (active) in [8] and 17.6 µM (active) in assay [6].
As to `CC/C(=C\C(=N/O)C(N)=O)C(C)[N+](=O)[O-]` (centres undefined), the compound was classed as inactive in [2].
As for `CCOc1cccc(-n2cc(C(=O)N3CCN(c4cc(C(=O)O)c5ccccc5c4)CC3)nc2-c2ccc(C)cc2)c1`, the AC50 in [1] is 6.36 µM (active); in assay [5], 23.8 µM (active); in assay [6] it was 17.1 µM (active).
As to `CNS(=O)(=O)c1cc(C(=O)N2CCC(CCN3C4CCC3CC(n3c(C)nc5ccccc53)C4)(c3cccc(F)c3)CC2)c(Cl)cc1F` (centres undefined), the values for the AC50 in [4] and in [6] were 8.72 µM (active) and 15.8 µM (active), respectively.
Turning to `O=C(CCCCCCCCc1cccnc1)N1CCC(C=C(c2ccccc2)c2ccccc2)CC1`, the result in assay [9] was inactive.
As to `O=C(OC[C@H]1O[C@@H](OC(=O)c2cc(O)c(O)c(OC(=O)c3cc(O)c(O)c(O)c3)c2)[C@H](OC(=O)c2cc(O)c(O)c(OC(=O)c3cc(O)c(O)c(O)c3)c2)[C@@H](OC(=O)c2cc(O)c(O)c(OC(=O)c3cc(O)c(O)c(O)c3)c2)[C@@H]1OC(=O)c1cc(O)c(O)c(OC(=O)c2cc(O)c(O)c(O)c2)c1)c1cc(O)c(O)c(OC(=O)c2cc(O)c(O)c(O)c2)c1`, the call in assay [6] was inactive.

The values are drawn from PubChem BioAssay (EPA / NIEHS).
